Drawing on PubChem BioAssay AID2642 (Johns Hopkins Ion Channel Center, 2010), this text covers B-score for 105 compounds.

The structures appear in SMILES notation. Out of some 310,000 compounds screened, about 3,900 (1.3%) were called active.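 The calls were made as follows: active = compounds whose thallium flux B-score, printed positive for inhibition, exceeds three library SD while starting fluorescence stays within three; inactive = the rest.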 The full list was thinned out, with actives kept by preference.

In the test the target is Potassium voltage-gated channel subfamily KQT member 1 (Homo sapiens) (UniProt P51787). The test can be described thus: inhibitors of human KCNQ1 channel, primary screen, cell-based, thallium flux, high-throughput (AID 2642).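 Also: channel opened by potassium depolarization with thallium stimulus after 20 min compound exposure.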 The conditions noted are these: CHO-K1 KCNQ1, FluxOR thallium flux fluorescence, at 10 µM; active compounds read high.
Chain of Potassium voltage-gated channel subfamily KQT member 1 (Homo sapiens) (P51787 whole entry, looked up): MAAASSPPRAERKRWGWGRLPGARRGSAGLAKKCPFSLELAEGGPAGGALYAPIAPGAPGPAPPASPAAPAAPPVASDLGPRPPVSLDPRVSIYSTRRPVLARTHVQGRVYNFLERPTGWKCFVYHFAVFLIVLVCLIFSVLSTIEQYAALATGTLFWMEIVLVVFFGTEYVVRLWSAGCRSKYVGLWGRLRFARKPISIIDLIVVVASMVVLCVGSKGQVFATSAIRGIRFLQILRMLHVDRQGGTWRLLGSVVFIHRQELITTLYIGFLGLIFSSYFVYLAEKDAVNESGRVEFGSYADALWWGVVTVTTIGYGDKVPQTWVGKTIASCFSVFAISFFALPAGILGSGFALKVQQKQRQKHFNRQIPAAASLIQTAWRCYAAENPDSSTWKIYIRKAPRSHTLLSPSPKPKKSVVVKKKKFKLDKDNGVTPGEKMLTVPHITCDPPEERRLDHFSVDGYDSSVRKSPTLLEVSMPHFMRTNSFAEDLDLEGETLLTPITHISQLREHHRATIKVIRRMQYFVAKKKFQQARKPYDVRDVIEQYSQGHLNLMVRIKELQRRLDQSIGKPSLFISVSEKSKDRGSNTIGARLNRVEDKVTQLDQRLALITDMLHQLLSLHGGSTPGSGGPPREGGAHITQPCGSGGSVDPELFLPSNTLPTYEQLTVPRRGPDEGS
For the compound `CCOc1ccc(CN2CCN(CCCc3ccccc3)C(CCO)C2)cc1` (stereo not given), the B-score entry was “inactive”.

Take `O=C(COC(=O)[C@H](Cc1ccccc1)NC(=O)c1cccs1)Nc1cc(F)ccc1F`: the B-score was 6 (active).

On to `CN(C(=O)CCNC(=O)Cn1ccc2ccccc2c1=O)c1ccc(Br)cc1`, for which the B-score result is “inactive”.

Consider `Cc1cc(C(C)(C)C)oc1C(=O)N(CC(=O)NC1CCCC1)Cc1ccc(Cl)cc1`, for which the B-score result was “inactive”.

With `COc1ccc2[nH]c3c(=O)n(Cc4ccco4)cnc3c2c1`, the B-score result is “inactive”.

`CC1=C(C(N)=O)C(c2sccc2C)n2nnnc2N1` (stereo not given): the B-score result was “inactive”.

Turning to `O=C(Nc1cccnc1)c1cc2cc(Br)ccc2oc1=O`, the B-score entry was “inactive”.

Turning to `CCC(=O)NC(Nc1nc2ccc(C)cc2s1)(C(=O)OC)C(F)(F)F` (stereo not given), the B-score result was “inactive”.

Turning to `COC(=O)c1nc(NC(=O)c2ccc(C(C)(C)C)cc2)n[nH]1`, the B-score result was “inactive”.

On to `O=C(Nc1ccccc1N1CCN(C(=O)c2ccccc2)CC1)c1ccco1`, for which the B-score entry was “inactive”.

Regarding `COc1ccc2c(c1)CCc1cn3ncc(C#N)c3nc1-2`, the B-score result is “inactive”.

With `CC1CCC(N2CC(=O)N(Cc3ccc4c(c3)OCO4)C(c3ccc(F)cc3)C2=O)CC1` (stereo not given), the B-score was 6 (active).

Turning to `CN1CCN(CC(=O)Nc2cccc([N+](=O)[O-])c2)CC1`, the B-score result is “inactive”.

Take `FC(F)(F)c1cc(-c2cccs2)nc(NCc2ccco2)n1`: the B-score result was “inactive”.

On to `CCOc1ccc(C(CCc2ccccc2)NC(=O)c2ccc(OC)c(OC)c2)cc1OCC` (stereo not given), for which the B-score entry was “inactive”.

As to `Clc1ccc(CSc2nnc3c(n2)[nH]c2ccccc23)cc1`, the B-score entry is “inactive”.

As for `Cn1c(=O)c2c(nc(N3CCOCC3)n2CCNC2=NCCC2)n(C)c1=O`, the B-score result is “inactive”.

`Cn1nc(C(F)(F)F)cc1C(=O)O`: the B-score entry was “inactive”.

As for `CN(C)S(=O)(=O)c1cccc(NC(=O)COC(=O)C2(c3ccccc3F)CCCC2)c1`, the B-score result was “inactive”.

Regarding `O=C(CCC1CCCCC1)Nc1cc(C(F)(F)F)ccc1N1CCOCC1`, the B-score entry is “inactive”.

`Cc1cc(C(F)(F)F)nn1-c1nc(-c2ccco2)cc(C(F)(F)F)n1`: the B-score entry was “inactive”.

For `O=[N+]([O-])/C=C/c1ccc2c(ccn2Cc2ccccc2)c1`, the B-score entry is “inactive”.

Regarding `O=C(Nc1cccc(Cl)c1)Nc1ccccc1NS(=O)(=O)c1cccs1`, the B-score is 14 (active).

With `NC(=O)c1cc(-c2cccnc2)nc2ccc(Br)cc12`, the B-score entry was “inactive”.

Consider `Cc1cccc(NC(=O)c2ccc3c(=O)n(CC4CCCO4)c(=S)[nH]c3c2)c1` (stereo not given), for which the B-score result was “inactive”.

For `CC(C)(C)OC(=O)N/N=C/c1cn(-c2ccccc2)nc1-c1cccnc1`, the B-score entry is “inactive”.

On to `COc1ccc(/C=C2\SC(=O)N(CCC(=O)NCCCn3ccnc3)C2=O)cc1`, for which the B-score result is “inactive”.

With `CC(NC(=O)Cn1cc(C(F)(F)F)cc(Cl)c1=O)c1ccccc1` (stereo not given), the B-score entry is “inactive”.

In the case of `CSc1nc2ccc(S(=O)(=O)N3CCc4ccccc43)cc2s1`, the B-score result is “inactive”.

In the case of `Cc1cc2nc3c(=O)n(Cc4ccccc4)c(=O)[nH]c3nc2cc1N`, the B-score was 8 (active).

As for `Cc1cc(C)cc(NC(=O)CCN2C(=O)c3ccccc3C2=O)c1`, the B-score entry is “inactive”.

For the compound `Cc1cccc(C(=O)Nc2nnc(S(=O)(=O)N3CCCCCC3)s2)c1`, the B-score result was “inactive”.

`CCCOc1ccc2c3c(c(=O)oc2c1OCCC)CCC3`: the B-score is 8 (active).

On to `Cc1c(NS(=O)(=O)c2ccc(NC3CCCC3)c([N+](=O)[O-])c2)c(=O)n(-c2ccccc2)n1C`, for which the B-score result is “inactive”.

As for `Cc1cc(/C=C2/C(=N)N3C(=NC2=O)SN=C3S(C)(=O)=O)c(C)n1-c1ccccc1`, the B-score result was “inactive”.

With `O=C1c2ccccc2C(=O)N1c1cccc2ccccc12`, the B-score result is “inactive”.

Regarding `C=CCOc1cccc(C2C(C(=O)c3ccc(C)o3)=C(O)C(=O)N2c2nnc(C)s2)c1` (stereo not given), the B-score is 11 (active).

Consider `COc1ccc(N2CC(C(=O)N[C@@H](C)C(=O)N3CCCCC3)CC2=O)cc1` (stereo not given in full), for which the B-score entry was “inactive”.

Consider `O=C(NCCc1ccc(Cl)cc1)c1cccc(N2CCCC2=O)c1`, for which the B-score result was “inactive”.

In the case of `Cc1cccc(N2CCC(NCc3c(C(=O)N4CCCCC4)nc4c(C)cccn34)CC2)c1`, the B-score result was “inactive”.

As for `O=C1CCc2cc(S(=O)(=O)N3CCC(C(=O)NCc4ccccc4Cl)CC3)ccc2N1`, the B-score was 8 (active).

Regarding `CC(C)(C)Oc1ncc(Br)c(OC(C)(C)C)n1`, the B-score entry is “inactive”.

Consider `COc1ccc(NC(=O)c2cnc(NS(=O)(=O)c3ccccc3)nc2)cc1`, for which the B-score result is “inactive”.

Turning to `CCc1ccc(NC(=O)NC(C)c2ccc3c(c2)OCO3)cc1` (stereo not given), the B-score result was “inactive”.

As to `Cc1ccccc1OCC(=O)Nc1ccc(N2CCN(C(=O)C(C)C)CC2)c(Cl)c1`, the B-score was 6 (active).

For the compound `O=C(NCCN1CCOCC1)/C(=C/c1ccc(F)cc1)NC(=O)c1ccccc1`, the B-score result is “inactive”.

For `CC(=O)c1cccc(NC(=O)c2ccncc2)c1`, the B-score entry was “inactive”.

`COC(=O)c1cc(NC(=O)c2ccco2)ccc1N1CCOCC1`: the B-score entry is “inactive”.

For the compound `COC(=O)c1ccc(S(=O)(=O)N2CCc3ccccc3C2)cc1`, the B-score entry was “inactive”.

For `O=C(CSc1ccc(-c2cccs2)nn1)Nc1ccccc1F`, the B-score result was “inactive”.

As for `N#Cc1c(NC(=O)CCCN2C(=O)c3ccccc3C2=O)oc(-c2ccccc2)c1-c1ccccc1`, the B-score was 6 (active).

In the case of `Cc1cc(C)cc(NC(=O)NC2CCCCCCC2)c1`, the B-score was 7 (active).

`Cc1cccc(NC(=S)NCc2ccc3[nH]c4c(c3c2)CCCC4)c1`: the B-score was 6 (active).

Consider `C=CCn1c(SCc2ccc(C(=O)NCCO)cc2)nc2ccccc2c1=O`, for which the B-score entry was “inactive”.

With `O=C1NC(=O)C(c2ccc(Cl)cc2)N1` (stereo not given), the B-score entry was “inactive”.

Regarding `COc1ccc(C(=O)C2CCCN(Cc3ccc4nonc4c3)C2)c(C)c1` (stereo not given), the B-score entry was “inactive”.

For `FC(F)(F)c1cc(-c2ccco2)nc(NCc2ccc(Cl)cc2)n1`, the B-score is 11 (active).

For `CCOc1ccc2nc(NC(=O)c3cc([N+](=O)[O-])ccc3N3CCOCC3)sc2c1`, the B-score entry was “inactive”.

Take `COc1ccc(NC(=O)CN2C(=O)COc3ccc(S(=O)(=O)N4CCOCC4)cc32)c(OC)c1`: the B-score result is “inactive”.

Consider `COc1ccc(C2CC(=O)n3c(nc4ccccc43)S2)cc1OC` (stereo not given), for which the B-score entry was “inactive”.

For `Cc1cc(C)c(NC(=O)C[N+](C)(C)CC(O)COc2cccc3ccccc23)c(C)c1` (stereo not given), the B-score entry is “inactive”.

As to `COc1ccc(NC(=O)C(CC(C)C)NC(=O)C2CCC(C)CC2)cc1` (stereo not given), the B-score result is “inactive”.

On to `Cc1noc(/C=C/c2ccco2)c1S(=O)(=O)N1CCC(C(=O)N2CCc3ccccc32)CC1`, for which the B-score entry was “inactive”.

As to `CCc1ccccc1NC(=O)c1ccc2snnc2c1`, the B-score result is “inactive”.

With `OCCN1CCN(c2nnc(-c3ccccc3)c3ccccc23)CC1`, the B-score result is “inactive”.

As for `Cc1c(OC(C)C(=O)N[C@@H](Cc2ccccc2)C(=O)O)ccc2c3c(c(=O)oc12)CCCC3` (stereo not given in full), the B-score entry was “inactive”.

As for `CCn1cc(CNC(=O)c2cc([N+](=O)[O-])c(C)c([N+](=O)[O-])c2)cn1`, the B-score result is “inactive”.

Regarding `Cc1ccc(-c2noc(CC(c3ccccc3)c3ccccc3)n2)cc1`, the B-score was 7 (active).

Regarding `CC(=O)Nc1ccc(NC(=O)C(C)OC(=O)C2CC(=O)N(CCc3ccccc3)C2)cc1` (stereo not given), the B-score entry was “inactive”.

As for `N/C(=N\c1nc2ccccc2o1)NC(=O)C(Cc1ccccc1)N1C(=O)c2ccccc2C1=O` (stereo not given), the B-score entry was “inactive”.

Take `O=C1CCN(Cc2ccccc2)CCN1[C@H](CSc1ccccc1)c1ccccc1`: the B-score entry is “inactive”.

As to `CC1CN(C(=S)Nc2ccc(Br)cc2Cl)CC(C)O1` (stereo not given), the B-score entry was “inactive”.

As for `Cc1cccc(N2CCN(C(=O)c3cnn4c(C(F)F)cc(-c5ccccc5)nc34)CC2)c1C`, the B-score was 7 (active).

Regarding `N#Cc1ccc(C(=O)Nc2nc(-c3cccs3)c(C(=O)C(F)(F)F)s2)cc1`, the B-score result was “inactive”.

On to `COc1ccc(N2CCN(C(=O)Cn3cnc4sc(C)c(S(=O)(=O)N5CCOCC5)c4c3=O)CC2)cc1`, for which the B-score result is “inactive”.

`C=CCN1CN(S(=O)(=O)c2ccc(OC)cc2)c2nc3ccccc3nc21`: the B-score result was “inactive”.

Consider `CCOC(=O)N1CCN(C(=O)C2CCN(S(=O)(=O)c3cc(Cl)ccc3OCC)CC2)CC1`, for which the B-score entry is “inactive”.

As for `CCOc1ccc(CN2CCN(Cc3c[nH]c4ccccc34)CC2)cc1`, the B-score was 12 (active).

Take `CCc1cc(C(c2ccccc2OC)N2CCOCC2)c(NC(=O)c2ccccc2)s1` (stereo not given): the B-score is 7 (active).

On to `CC1c2nc3ccccc3n2C(CC(=O)NCCCN2CCOCC2)C(=O)N1Cc1ccccc1` (stereo not given), for which the B-score entry is “inactive”.

Consider `O=C(CN1C(=O)NC2(CCCC2)C1=O)OCCOc1ccc(F)cc1`, for which the B-score entry is “inactive”.

Take `O=C(CCl)Nc1ccc(Sc2ccc(NC(=O)CCl)cc2)cc1`: the B-score entry is “inactive”.

As to `Clc1ccc2nc(CSc3ccccc3)cn2c1`, the B-score result is “inactive”.

For the compound `CCOC(=O)C1CCN(C(=O)C2(NC(=O)Nc3cccc(F)c3)CCCCC2)CC1`, the B-score result was “inactive”.

`CCOC(=O)C1(CCOc2ccccc2)CCN(Cc2ccc(C#CCCO)cc2)CC1`: the B-score result was “inactive”.

Turning to `CC(C)c1ccccc1OCC(O)CN(CC(O)COc1cccc2ccccc12)C(C)C` (stereo not given), the B-score was 6 (active).

In the case of `CC(=O)N1c2ccc(S(=O)(=O)N3CCCC(C(=O)Nc4cccc(Cl)c4)C3)cc2CC1C` (stereo not given), the B-score entry was “inactive”.

`C=CCC1(CC=C)CCCN1C(=O)c1cc(COc2ccc(-n3cncn3)cc2)on1`: the B-score is 11 (active).

`CCOc1ccc(CN(Cc2ccco2)S(=O)(=O)c2ccc(-n3cnnn3)c(OC)c2)cc1`: the B-score result was “inactive”.

As for `CCN(CC)CCn1cnc2c1c(=O)[nH]c(=O)n2Cc1ccccc1`, the B-score result was “inactive”.

In the case of `Cc1ccccc1Cn1c(=O)[nH]c2ccccc21`, the B-score result was “inactive”.

`CC1Cc2ccccc2N1C(=O)c1cc2sccc2n1Cc1ccccc1` (stereo not given): the B-score is 6 (active).

Turning to `CCCC(=O)N1CCN(c2nnc(-c3ccc(C)cc3)c3ccccc23)CC1`, the B-score was 7 (active).

On to `CCOC(=O)COn1c(=O)c(-c2ccc(OCC)cc2)[n+]([O-])c2ccccc21`, for which the B-score entry is “inactive”.

As for `CCC(=C/c1sc2ccc3ccccc3c2[n+]1C)/C=C1\Sc2ccc3ccccc3c2N1C`, the B-score is 19 (active).

For `COc1cccc(/C=N/Nc2cc(C)nc(-c3ccccc3O)n2)c1O`, the B-score was 7 (active).

On to `O=C(c1cc2sccc2n1Cc1ccc(F)cc1)N1CCc2ccccc21`, for which the B-score result was “inactive”.

Consider `CC(C)(C)NS(=O)(=O)c1ccc(NC(=O)C2CCCO2)cc1` (stereo not given), for which the B-score result was “inactive”.

Turning to `Cc1ccc(NC(=S)NC(NC(=O)Cc2cccc3ccccc23)C(Cl)(Cl)Cl)cc1` (stereo not given), the B-score entry was “inactive”.

Take `O=S(=O)(NCc1ccc(Cl)cc1Cl)c1cccs1`: the B-score result is “inactive”.

Turning to `COc1ccc(/C=C/C(=O)Nc2ccc(C34CC5CC(CC(O)(C5)C3)C4)cc2)cc1OC`, the B-score result was “inactive”.

In the case of `O=C(c1c(F)cccc1F)N1CCN(c2ncc(Br)cn2)CC1`, the B-score entry was “inactive”.

In the case of `CCOC(=O)CN(C(=O)COc1nc(C)cc(C)c1C#N)c1ccc(Cl)cc1`, the B-score entry is “inactive”.

Turning to `O=C(CNCCC1=CCCCC1)Nc1ccccc1N1CCCCCC1`, the B-score is 12 (active).

Turning to `CCCCCCCC[n+]1cccc(C(=O)N2c3c(nc(N)[nH]c3=O)NC(C)C2C)c1` (stereo not given), the B-score entry is “inactive”.
